# From PubChem BioAssay
# Calls of active or inactive are those of the source. Unless noted, no stated cut-off is given here; in the data, active means inhibition above about 30%; inactive means the rest.
# How the values were obtained:
# [1] = target: Nuclear receptor coactivator 3 (Homo sapiens) (UniProt Q9Y6Q9); experiment: NCOA3 GAL4-fusion reporter inhibition – cell-based, luminescence, quadruplicate, confirmation (AID 588792;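 active means mean inhibition over 43.08%, the solvent-only control mean plus 3 SD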;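 further: 0% = DMSO treated cells and 100% = gossypol at 36 µM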); conditions: HEK293 GAL4-SRC3 luciferase reporter, at 3.6 µM, active compounds read high
# [2] = tested on: transactivating tegument protein VP16 (Human herpesvirus 1), Gal4-VP16 luciferase reporter; experiment: repression of VP16-driven luciferase reporter – cell-based, luminescence, high throughput, counter-screen for SRC3 inhibitor project (AID 588794); conditions: mammalian cells, at 3.6 µM, active compounds read high
# [3] = target: Nuclear receptor coactivator 1 (Homo sapiens) (UniProt Q15788); experiment: NCOA1 GAL4-fusion reporter inhibition – cell-based, luminescence, quadruplicate, confirmation (AID 588820;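 active means mean inhibition above 46.68%, the untreated control wells mean plus 3 SD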;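 further: 0% = DMSO wells and 100% = gossypol 36 µM treated wells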); conditions: HEK293 GAL4-SRC1 luciferase reporter, at 3.6 µM, active compounds read high
# [4] = repression of VP16-driven luciferase reporter – cell-based, luminescence, high throughput, counter-screen for SRC1 inhibitor project (AID 588824; in the data active means inhibition above about 25%); conditions: cell-based VP16 transactivation luciferase luminescence; at 3.6 µM; active compounds read high
# Sequence of Nuclear receptor coactivator 3 (Homo sapiens) (Q9Y6Q9 whole entry, looked up, the tested form may be a part): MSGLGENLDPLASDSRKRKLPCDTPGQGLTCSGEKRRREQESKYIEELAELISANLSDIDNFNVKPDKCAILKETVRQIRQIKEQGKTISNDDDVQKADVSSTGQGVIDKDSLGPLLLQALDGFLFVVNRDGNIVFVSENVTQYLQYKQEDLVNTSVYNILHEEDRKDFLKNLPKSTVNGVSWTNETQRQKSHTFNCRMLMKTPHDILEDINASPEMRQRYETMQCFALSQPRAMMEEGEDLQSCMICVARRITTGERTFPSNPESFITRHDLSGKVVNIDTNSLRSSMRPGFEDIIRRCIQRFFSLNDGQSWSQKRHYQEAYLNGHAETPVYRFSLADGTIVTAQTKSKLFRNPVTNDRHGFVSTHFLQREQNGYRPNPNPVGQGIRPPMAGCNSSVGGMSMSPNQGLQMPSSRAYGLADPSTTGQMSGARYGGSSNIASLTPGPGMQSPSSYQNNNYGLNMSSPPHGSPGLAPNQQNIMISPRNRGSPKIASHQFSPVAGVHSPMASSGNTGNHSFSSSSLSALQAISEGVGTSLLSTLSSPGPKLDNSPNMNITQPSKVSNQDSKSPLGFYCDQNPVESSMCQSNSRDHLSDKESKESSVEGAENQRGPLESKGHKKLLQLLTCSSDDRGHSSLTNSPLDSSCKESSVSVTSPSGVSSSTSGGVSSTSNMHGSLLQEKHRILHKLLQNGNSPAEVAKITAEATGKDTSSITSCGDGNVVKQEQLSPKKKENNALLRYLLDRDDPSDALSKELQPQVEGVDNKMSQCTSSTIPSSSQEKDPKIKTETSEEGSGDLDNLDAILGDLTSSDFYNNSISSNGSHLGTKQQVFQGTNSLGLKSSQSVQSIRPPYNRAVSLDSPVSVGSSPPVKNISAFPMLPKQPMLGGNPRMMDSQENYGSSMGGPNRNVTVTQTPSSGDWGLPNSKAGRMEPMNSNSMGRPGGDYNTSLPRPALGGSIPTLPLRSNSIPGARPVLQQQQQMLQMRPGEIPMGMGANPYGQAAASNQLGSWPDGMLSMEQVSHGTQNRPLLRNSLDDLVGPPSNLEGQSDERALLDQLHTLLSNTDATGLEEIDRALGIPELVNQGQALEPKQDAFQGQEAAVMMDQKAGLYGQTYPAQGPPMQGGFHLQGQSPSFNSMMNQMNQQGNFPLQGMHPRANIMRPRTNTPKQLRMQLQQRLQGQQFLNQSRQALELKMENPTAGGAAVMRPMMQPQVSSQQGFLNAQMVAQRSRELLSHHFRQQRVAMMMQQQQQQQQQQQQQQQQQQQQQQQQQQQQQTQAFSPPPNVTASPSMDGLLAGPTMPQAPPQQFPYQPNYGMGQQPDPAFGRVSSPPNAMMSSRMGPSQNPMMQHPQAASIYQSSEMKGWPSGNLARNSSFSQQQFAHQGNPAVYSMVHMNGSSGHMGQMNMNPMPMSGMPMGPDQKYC
# Sequence of Nuclear receptor coactivator 1 (Homo sapiens) (Q15788 whole entry, looked up, the tested form may be a part): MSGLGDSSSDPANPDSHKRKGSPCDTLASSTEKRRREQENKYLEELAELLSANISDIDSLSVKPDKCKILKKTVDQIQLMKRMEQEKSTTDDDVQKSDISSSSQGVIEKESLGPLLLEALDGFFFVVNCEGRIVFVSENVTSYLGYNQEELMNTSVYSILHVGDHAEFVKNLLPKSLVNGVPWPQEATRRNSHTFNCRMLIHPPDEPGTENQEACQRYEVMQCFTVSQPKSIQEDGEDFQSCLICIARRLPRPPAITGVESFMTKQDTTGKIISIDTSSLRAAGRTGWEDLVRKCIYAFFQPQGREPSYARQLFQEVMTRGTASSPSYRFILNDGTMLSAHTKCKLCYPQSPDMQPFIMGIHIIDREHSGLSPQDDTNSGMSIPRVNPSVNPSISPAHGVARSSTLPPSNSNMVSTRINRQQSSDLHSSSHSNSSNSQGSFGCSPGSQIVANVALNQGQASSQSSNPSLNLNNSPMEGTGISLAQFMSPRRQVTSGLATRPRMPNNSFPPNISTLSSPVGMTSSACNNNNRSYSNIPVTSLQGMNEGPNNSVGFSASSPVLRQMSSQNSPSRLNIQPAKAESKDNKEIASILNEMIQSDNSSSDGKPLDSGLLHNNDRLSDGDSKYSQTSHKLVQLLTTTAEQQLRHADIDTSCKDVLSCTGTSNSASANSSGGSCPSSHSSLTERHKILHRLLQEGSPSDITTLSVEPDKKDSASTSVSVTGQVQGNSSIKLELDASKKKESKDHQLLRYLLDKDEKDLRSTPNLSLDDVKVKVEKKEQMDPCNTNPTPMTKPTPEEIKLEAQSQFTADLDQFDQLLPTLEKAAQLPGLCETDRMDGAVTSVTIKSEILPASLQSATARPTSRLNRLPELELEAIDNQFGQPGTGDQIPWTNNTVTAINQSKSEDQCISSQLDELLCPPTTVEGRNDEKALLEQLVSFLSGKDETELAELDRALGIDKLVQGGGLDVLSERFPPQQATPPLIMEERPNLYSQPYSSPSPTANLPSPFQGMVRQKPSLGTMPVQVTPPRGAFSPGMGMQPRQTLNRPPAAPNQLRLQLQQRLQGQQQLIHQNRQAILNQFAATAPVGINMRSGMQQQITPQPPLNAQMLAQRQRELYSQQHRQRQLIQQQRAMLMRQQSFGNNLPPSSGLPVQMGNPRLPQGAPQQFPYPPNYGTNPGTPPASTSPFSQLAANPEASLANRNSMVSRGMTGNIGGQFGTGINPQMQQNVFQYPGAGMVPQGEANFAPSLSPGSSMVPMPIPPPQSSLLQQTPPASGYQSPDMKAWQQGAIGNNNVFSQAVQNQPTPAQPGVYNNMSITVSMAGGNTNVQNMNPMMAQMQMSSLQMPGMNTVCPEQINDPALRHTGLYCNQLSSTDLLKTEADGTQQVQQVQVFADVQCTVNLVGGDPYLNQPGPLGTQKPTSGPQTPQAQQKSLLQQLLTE
Structure (SMILES),inhibition [1],inhibition [2],inhibition [3],inhibition [4]
CC(C)(C)c1cc(C(=O)N/N=C/c2ccc(O)cc2)n(-c2ccccc2)n1,34.9% (inactive),14% (inactive),20.3% (inactive),13.7% (inactive)
CC(C)c1ccc(/C=N/Nc2ccc(C(=O)O)cc2)cc1,-6.28% (inactive),-26.7% (inactive),-72.5% (inactive),-51.3% (inactive)
Cc1nc2ccc(NC(=O)c3ccc(Cl)c(S(=O)(=O)N(C)c4ccccc4)c3)cc2s1,19.2% (inactive),35.7% (active),3.35% (inactive),33.7% (active)
Cc1nn(Cc2ccc(Cl)cc2)c(C)c1NC(=O)c1cc(-c2ccc3c(c2)OCO3)on1,15.2% (inactive),50.3% (active),29.5% (inactive),54.1% (active)
O=C(Nc1cccnc1)c1ccc(C(=O)Nc2cccnc2)cc1,32.2% (inactive),19.1% (inactive),23.3% (inactive),20.4% (inactive)
